# A number with no mark means an inactive call. Results filed as inconclusive are left out. Active and inactive are the calls of the source. Unless noted, the call rests on the fitted dose curve; in most records, active means well fitted curve in the direction sought with a large enough effect; inconclusive means small, poorly fitted or top-dose-only effect, or another doubt; inactive means no such curve, though single readings can be large; an effect the other way counts as inactive or inconclusive.
# Columns and labels:
# [1] = molecular target: Lysosomal acid glucosylceramidase (Homo sapiens) (UniProt P04062); experiment: Glucocerebrosidase-p2 (AID 348; in the data active means potency below about 10 µM; further: potency means the concentration at half of the fitted maximal effect); details: purified GBA, blue fluorogenic substrate, 40 min
# Chain of Lysosomal acid glucosylceramidase (Homo sapiens) (P04062 whole entry, looked up): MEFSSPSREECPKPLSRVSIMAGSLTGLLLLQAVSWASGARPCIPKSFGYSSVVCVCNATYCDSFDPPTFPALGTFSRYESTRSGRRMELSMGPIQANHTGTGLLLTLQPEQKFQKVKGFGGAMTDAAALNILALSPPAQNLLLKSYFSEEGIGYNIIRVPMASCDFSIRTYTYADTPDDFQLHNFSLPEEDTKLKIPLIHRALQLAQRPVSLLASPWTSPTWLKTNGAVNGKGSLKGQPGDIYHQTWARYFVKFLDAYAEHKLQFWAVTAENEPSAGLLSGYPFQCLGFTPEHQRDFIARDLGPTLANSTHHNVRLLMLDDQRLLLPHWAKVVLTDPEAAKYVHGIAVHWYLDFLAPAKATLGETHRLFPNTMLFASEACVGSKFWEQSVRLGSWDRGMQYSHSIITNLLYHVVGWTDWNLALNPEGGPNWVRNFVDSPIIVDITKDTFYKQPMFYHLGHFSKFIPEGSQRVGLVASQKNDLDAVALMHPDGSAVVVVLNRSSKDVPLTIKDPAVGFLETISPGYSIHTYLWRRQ
# How it was run: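 Compounds titrated from 0.6 nM upwards against 0.2 nM enzyme in pH 5.9 citric acid/KH2PO4, taurocholate, tween-20; blue fluorogenic substrate 80 uM, 40 min room temperature, stopped and read Ex 365/Em 440 for AC50.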
# [2] = AP1 Signaling Pathway (AID 357; active means well fitted curve in either direction with a large enough effect, not every such curve was filed as active; further: on the % scale 0 is the no-effect control and ±100 the full control effect); details: ME-180 AP-1-bla reporter, EGF-induced, beta-lactamase ratio, 5 h; at 7.69 µM (top of the series) unless noted
# How it was run: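 Modulation of EGF-driven AP-1 transcription was assessed with a beta-lactamase reporter in ME-180 cells. Compound and EC50 EGF were co-incubated 5 hours at 37 °C before 2.5-hour CCF4 loading at room temperature and dual-emission reading.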
# [3] = molecular target: Cytochrome P450 1A2 (Homo sapiens) (UniProt P05177); experiment: p450-cyp1a2 (AID 410; calls by dose curve; further: potency means the concentration at half of the fitted maximal effect); details: recombinant CYP1A2, luciferin-ME demethylation, luminescence; series mostly up to 57 µM
# Chain of Cytochrome P450 1A2 (Homo sapiens) (P05177 whole entry, looked up): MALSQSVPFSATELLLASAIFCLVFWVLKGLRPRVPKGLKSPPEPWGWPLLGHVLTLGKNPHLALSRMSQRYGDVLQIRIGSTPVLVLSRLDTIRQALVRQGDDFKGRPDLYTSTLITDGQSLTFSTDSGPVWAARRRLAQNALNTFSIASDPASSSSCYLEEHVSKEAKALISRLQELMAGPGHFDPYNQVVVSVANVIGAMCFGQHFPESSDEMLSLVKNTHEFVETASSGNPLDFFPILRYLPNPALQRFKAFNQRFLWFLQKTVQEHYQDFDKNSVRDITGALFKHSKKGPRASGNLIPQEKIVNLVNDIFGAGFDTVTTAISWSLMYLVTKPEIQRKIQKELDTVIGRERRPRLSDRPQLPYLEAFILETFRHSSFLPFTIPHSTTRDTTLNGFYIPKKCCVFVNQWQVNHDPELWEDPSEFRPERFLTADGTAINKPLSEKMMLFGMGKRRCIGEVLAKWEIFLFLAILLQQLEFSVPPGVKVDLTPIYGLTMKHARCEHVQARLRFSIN
# How it was run: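 Human CYP1A2 (20nM) demethylated Luciferin-ME at its Km (100uM) in 100mM KPO4. After 10 min compound preincubation, NADPH regeneration ran the reaction 60 min at room temperature. Luciferin was read by luminescence, normalized to 57 uM furafylline.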
# [4] = NFAT Signaling Pathway (AID 444; active means well fitted curve in either direction with a large enough effect, not every such curve was filed as active;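 further: carbachol stimulus at about its EC50 of 1 µM final; on the % scale 0 is the no-effect control and ±100 the full control effect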); details: Jurkat NFAT-bla M1, carbachol, beta-lactamase ratio, 5 h; at 7.69 µM (top of the series) unless noted
# How it was run: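 Jurkat cells with NFAT-driven β-lactamase reporter and co-expressed M1 receptor, stimulated with carbachol (final 1 uM, ~EC50), compound titration, 5 h at 37 °C. CCF4 loaded 1 h at RT; 460/530 nm ratio gave %activity and AC50.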
# [5] = Stat Signaling Pathway (AID 446; active means well fitted curve in either direction with a large enough effect, not every such curve was filed as active;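 further: ME-180 cervical cancer cells given 40 pM IL-6 alongside compound; SIE-controlled beta-lactamase reporter measured as 460/530 nm FRET emission ratio; on the % scale 0 is the no-effect control and ±100 the full control effect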); details: ME-180 SIE beta-lactamase reporter, IL-6 stimulated, 5 h; at 7.69 µM (top of the series) unless noted
# How it was run: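 ME-180 SIE-bla cells; overnight plating; cpd + IL-6 40 pM, 5 h, 37 C; LiveBLAzer 2.5 h RT; 460/530 nm emission ratio. Normalized to 300 pM IL-6 and 125 nM JAK inhibitor controls.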
# [6] = molecular target: Glucocorticoid receptor (Homo sapiens) (UniProt P04150); experiment: GR-GFP Redistribution (AID 450;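 active means compounds whose dose series gives a full or clear partial fitted curve of increased nuclear translocation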; further: potency means the concentration at half of the fitted maximal effect); details: U2OS GR-GFP nuclear translocation, laser cytometry, 2 h
# Chain of Glucocorticoid receptor (Homo sapiens) (P04150 whole entry, looked up, the tested form may be a part): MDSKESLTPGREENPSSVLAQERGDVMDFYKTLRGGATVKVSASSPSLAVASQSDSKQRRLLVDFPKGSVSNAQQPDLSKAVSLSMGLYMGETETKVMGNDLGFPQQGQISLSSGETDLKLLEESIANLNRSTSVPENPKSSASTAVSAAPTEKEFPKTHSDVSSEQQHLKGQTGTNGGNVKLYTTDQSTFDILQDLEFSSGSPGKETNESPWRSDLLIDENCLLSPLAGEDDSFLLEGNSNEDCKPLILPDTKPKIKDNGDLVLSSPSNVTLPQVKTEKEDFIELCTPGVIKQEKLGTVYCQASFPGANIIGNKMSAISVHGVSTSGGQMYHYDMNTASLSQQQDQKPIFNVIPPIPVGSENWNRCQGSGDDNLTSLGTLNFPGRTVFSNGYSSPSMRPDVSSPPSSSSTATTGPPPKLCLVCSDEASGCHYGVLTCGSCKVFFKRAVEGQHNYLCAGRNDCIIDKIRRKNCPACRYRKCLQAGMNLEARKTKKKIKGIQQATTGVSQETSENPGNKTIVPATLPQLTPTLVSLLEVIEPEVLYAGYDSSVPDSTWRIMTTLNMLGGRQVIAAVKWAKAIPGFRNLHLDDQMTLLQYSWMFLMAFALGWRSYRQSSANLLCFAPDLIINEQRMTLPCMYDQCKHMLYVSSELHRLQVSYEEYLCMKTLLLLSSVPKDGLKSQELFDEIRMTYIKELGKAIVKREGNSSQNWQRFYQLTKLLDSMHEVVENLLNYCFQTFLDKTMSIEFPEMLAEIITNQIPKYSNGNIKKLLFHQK
# [7] = molecular target: Glucocorticoid receptor (Homo sapiens) (UniProt P04150); experiment: GR-EFC Redistribution (AID 451; calls by dose curve; further: potency means the concentration at half of the fitted maximal effect); details: CHO-K1 GR-EFC translocation, beta-gal luminescence, 2 h
# How it was run: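 CHO-K1 cells expressing nuclear EA and GR-ED fragments of b-gal; compounds titrated up to 46 uM final, 2 h at 37 C. GR nuclear translocation read as complemented b-gal luminescence after 1 h RT detection.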
# [8] = molecular target: Mitogen-activated protein kinase 10 (Mus musculus) (UniProt Q61831); experiment: JNK3 AlphaScreen Assay (AID 530; active means well fitted curve in either direction with a large enough effect, not every such curve was filed as active;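 further: kinase came from lysate of stimulated human HepG2 cells; signal reports phosphorylation of biotinylated GST-cJun 1-79 at Ser73 with 10 µM ATP; on the % scale 0 is the no-effect control and ±100 the full control effect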); details: JNK3 lysate, c-Jun phosphorylation; series mostly up to 57.1 µM
# How it was run: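 qHTS format: compounds tested as titrations against IL-1beta/TNF-alpha-activated HepG2 lysate JNK3 with biotin-GST-cJun substrate and 10 uM ATP at room temperature. Loss of anti-phospho-cJun AlphaScreen signal indicates inhibition.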
# [9] = molecular target: 3',5'-cyclic-AMP phosphodiesterase 4B (Homo sapiens) (UniProt Q07343); experiment: qHTS Assay for Inhibitors of PDE-IV (AID 607; active means well fitted activation curve with a large enough effect in the main read-out, with a control signal flat, not every such curve was filed as active; further: % of control where 0% means no effect); details: HEK293 ACTOne CNG channel cells, membrane potential fluorescence; series mostly up to 22.9 µM
# Chain of 3',5'-cyclic-AMP phosphodiesterase 4B (Homo sapiens) (Q07343 whole entry, looked up): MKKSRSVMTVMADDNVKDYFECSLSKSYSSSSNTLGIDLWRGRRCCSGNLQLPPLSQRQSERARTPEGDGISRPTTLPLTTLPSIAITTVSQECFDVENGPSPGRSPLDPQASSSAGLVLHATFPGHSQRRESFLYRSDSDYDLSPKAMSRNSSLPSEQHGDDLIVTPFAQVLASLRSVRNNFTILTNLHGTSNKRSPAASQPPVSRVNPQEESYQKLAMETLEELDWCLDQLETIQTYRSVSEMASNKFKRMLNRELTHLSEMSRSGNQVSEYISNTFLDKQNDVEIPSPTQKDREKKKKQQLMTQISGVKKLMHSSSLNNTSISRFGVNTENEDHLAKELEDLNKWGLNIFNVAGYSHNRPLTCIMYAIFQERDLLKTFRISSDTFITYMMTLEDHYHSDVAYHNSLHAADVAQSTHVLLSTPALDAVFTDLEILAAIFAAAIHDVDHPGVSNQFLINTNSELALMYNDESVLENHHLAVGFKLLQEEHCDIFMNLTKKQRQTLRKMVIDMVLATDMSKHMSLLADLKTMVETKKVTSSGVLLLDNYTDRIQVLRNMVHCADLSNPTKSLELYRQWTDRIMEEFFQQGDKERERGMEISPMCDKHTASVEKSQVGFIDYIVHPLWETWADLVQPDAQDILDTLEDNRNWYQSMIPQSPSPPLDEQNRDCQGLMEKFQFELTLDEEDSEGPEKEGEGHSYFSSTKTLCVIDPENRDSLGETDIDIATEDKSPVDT
# How it was run: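 ACTOne HEK293 cells carry a modified cAMP-gated CNG channel and express endogenous PDE4; plated 1000 cells/well, compounds up to 22.9 uM final. Membrane-potential dye fluorescence (ex 535/em 590) was read; parental cells received 10 uM forskolin + 100 uM RO 20-1724.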
# [10] = molecular target: Dual specificity protein kinase CLK4 (Homo sapiens) (UniProt Q9HAZ1); experiment: qHTS Assay for Inhibitors of CDC-like Kinase 4 (Kinase-Glo Assay) (AID 1770); details: recombinant Clk4, Kinase-Glo ATP depletion luminescence; series mostly up to 66.7 µM; further: nearly all actives have a fitted effect of over 65% in size; further: potency means the concentration at half of the fitted maximal effect
# Chain of Dual specificity protein kinase CLK4 (Homo sapiens) (Q9HAZ1 whole entry, looked up): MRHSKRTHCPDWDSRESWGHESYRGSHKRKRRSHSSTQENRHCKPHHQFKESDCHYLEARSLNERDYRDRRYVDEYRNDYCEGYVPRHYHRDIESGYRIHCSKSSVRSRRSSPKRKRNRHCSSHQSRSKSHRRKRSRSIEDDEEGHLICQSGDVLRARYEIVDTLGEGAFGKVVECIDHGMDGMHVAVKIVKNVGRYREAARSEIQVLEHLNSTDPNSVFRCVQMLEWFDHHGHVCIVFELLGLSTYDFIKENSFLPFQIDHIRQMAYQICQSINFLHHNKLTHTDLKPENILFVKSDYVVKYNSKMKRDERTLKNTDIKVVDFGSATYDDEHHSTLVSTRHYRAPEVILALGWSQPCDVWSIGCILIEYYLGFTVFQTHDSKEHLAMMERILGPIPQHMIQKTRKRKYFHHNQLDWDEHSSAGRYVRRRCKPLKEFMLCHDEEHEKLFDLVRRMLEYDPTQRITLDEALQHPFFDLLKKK
# How it was run: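 25 nM Clk4 with 100 uM RS repeat peptide and 1 uM ATP (final) in Tris pH7.5, 10 mM MgCl2, 4.5 h at room temperature. Remaining ATP measured by Kinase-Glo luciferase luminescence.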
# [11] = molecular target: Dual specificity protein kinase CLK4 (Homo sapiens) (UniProt Q9HAZ1); experiment: qHTS Assay for Inhibitors of CDC-like Kinase 4 (ADP-Glo Assay) (AID 1771); details: recombinant CLK4, ADP-Glo luminescence; series mostly up to 80 µM; further: nearly all actives have a fitted effect of over 70% in size; further: potency means the concentration at half of the fitted maximal effect
# How it was run: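 Clk4 (25 nM) was incubated 1 hr at room temperature with 100 uM RS repeat peptide and 1 uM ATP in buffer with 2 mM MgCl2, 0.5 mM EGTA, 2.5 mM DTT. ADP formed was quantified by ADP-Glo luminescence.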
# [12] = molecular target: Ubiquitin carboxyl-terminal hydrolase 1 (Homo sapiens) (UniProt O94782); experiment: Inhibitors of USP1/UAF1: Pilot qHTS (AID 504865); details: purified USP1/UAF1, Ub-rhodamine cleavage fluorescence; series mostly up to 54.9 µM; further: nearly all actives have a fitted effect of over 35% in size; further: potency means the concentration at half of the fitted maximal effect
# Chain of Ubiquitin carboxyl-terminal hydrolase 1 (Homo sapiens) (O94782 whole entry, looked up): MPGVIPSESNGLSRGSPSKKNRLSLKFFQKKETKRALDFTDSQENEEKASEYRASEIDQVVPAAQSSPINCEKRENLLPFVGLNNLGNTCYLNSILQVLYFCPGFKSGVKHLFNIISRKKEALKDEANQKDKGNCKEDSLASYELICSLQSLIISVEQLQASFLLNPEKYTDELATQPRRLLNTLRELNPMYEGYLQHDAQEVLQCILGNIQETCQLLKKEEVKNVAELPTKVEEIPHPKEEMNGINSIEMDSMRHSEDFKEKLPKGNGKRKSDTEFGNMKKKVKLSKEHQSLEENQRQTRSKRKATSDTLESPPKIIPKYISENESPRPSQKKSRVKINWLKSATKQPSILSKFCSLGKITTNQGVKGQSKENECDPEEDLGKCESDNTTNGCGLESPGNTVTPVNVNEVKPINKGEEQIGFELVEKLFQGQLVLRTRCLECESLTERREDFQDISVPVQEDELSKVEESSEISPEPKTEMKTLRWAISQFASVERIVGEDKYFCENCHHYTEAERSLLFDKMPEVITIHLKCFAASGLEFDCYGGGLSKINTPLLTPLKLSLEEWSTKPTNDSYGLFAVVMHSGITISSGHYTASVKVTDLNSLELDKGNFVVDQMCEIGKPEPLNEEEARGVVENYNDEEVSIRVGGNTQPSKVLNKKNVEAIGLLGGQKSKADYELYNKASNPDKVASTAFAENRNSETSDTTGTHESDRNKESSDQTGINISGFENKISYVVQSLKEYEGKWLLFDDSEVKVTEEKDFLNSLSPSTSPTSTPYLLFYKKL
# How it was run: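 USP1/UAF1 complex at 1 nM preincubated 15 min at room temperature with compound, then Ub-Rho substrate added at 150 nM final. Fluorescence (480/540 nm) read kinetically in 50 mM HEPES pH 7.8, 0.5 mM EDTA, 1 mM TCEP, 0.1 mg/ml BSA, 0.01% Tween-20.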
# [13] = Primary qHTS for small molecule stabilizers of the endoplasmic reticulum resident proteome: Secreted ER Calcium Modulated Protein (SERCaMP) assay (AID 1508630); details: SH-SY5Y GLuc-SERCaMP (Gaussia luciferase released on ER calcium loss) secretion, thapsigargin, luminescence; series mostly up to 38.4 µM; further: on the % scale 0 is the no-effect control and ±100 the full control effect
# How it was run: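 GLuc-SERCaMP-expressing SH-SY5Y cells, pretreated 16 h with compound, are challenged with thapsigargin to empty ER calcium stores; after 4 h, coelenterazine is added directly to the medium and luminescence is imaged.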
# [14] = molecular target: Cytochrome P450 3A4 (Homo sapiens) (UniProt P08684); experiment: qHTS Assay for Inhibitors and Substrates of Cytochrome P450 3A4 (AID 884); details: recombinant CYP3A4, Luciferin-PPXE luminescence; series mostly up to 57.1 µM; further: potency means the concentration at half of the fitted maximal effect; nearly all actives have a fitted effect of over 50% in size
# Chain of Cytochrome P450 3A4 (Homo sapiens) (P08684 whole entry, looked up): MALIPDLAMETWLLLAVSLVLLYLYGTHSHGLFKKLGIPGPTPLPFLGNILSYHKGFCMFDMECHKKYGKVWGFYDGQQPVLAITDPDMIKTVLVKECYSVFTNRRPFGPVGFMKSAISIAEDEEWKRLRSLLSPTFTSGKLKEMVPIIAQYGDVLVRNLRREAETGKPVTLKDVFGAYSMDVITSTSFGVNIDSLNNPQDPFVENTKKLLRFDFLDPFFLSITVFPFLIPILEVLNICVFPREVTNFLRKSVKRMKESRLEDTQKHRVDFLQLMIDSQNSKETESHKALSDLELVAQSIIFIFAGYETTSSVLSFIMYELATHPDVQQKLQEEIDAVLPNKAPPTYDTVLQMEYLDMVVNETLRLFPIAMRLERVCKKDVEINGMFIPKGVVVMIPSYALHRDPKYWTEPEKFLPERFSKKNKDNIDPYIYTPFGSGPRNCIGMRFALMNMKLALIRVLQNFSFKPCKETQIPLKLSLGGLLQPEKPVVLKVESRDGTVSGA
# How it was run: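 20 nM human CYP3A4 with 25 uM Luciferin-PPXE (at KM) in 200 mM KPO4, preincubated 10 min with compound; NADPH regeneration started a 60 min RT reaction. Luciferin detected by luminescence, normalized to 57 uM ketoconazole as full inhibition.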
# [15] = molecular target: Cytochrome P450 3A4 (Homo sapiens) (UniProt P08684); experiment: qHTS Assay for Activators of Cytochrome P450 3A4 (AID 885); details: recombinant CYP3A4, Luciferin-PPXE luminescence, 60 min; series mostly up to 57.1 µM; further: nearly all actives have a fitted effect of over 65% in size
# How it was run: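 20nM CYP3A4 + 25uM Luciferin-PPXE (=KM), 200mM KPO4; cpd 10 min RT; NADPH regen, 60 min RT; stop w/ detection buffer, 20 min; luminescence. Normalized to 57 uM ketoconazole.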
# [16] = qHTS Assay for Identification of Small Molecule Agonists for Hypoxia Response Element Signaling Pathway (AID 914; active means well fitted activation curve with a large enough effect in the signal ratio, with a control signal flat, not every such curve was filed as active; the % refers to the signal ratio; further: % of control where 0% means no effect); details: ME-180 (cervical carcinoma) HRE-bla reporter, beta-lactamase ratio, CoCl2, 17 h; activation: stronger effect = higher value
# How it was run: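 In Opti-MEM containing 0.5% dialyzed FBS and 10 mM HEPES, ME-180 HRE-bla cells received a compound titration and EC50 CoCl2. They were incubated 17 hours, then CCF4-loaded 2.5 hours at room temperature before ratio reading.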
# [17] = molecular target: Dual specificity protein kinase CLK4 (Homo sapiens) (UniProt Q9HAZ1); experiment: qHTS Assay for Inhibitors of CDC-like Kinase 4 (ADP-FP Assay) (AID 1795); details: Transcreener ADP fluorescence polarization; series mostly up to 50 µM; further: nearly all actives have a fitted effect of over 60% in size; further: potency means the concentration at half of the fitted maximal effect
# How it was run: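 Recombinant Clk4 (6.25 nM) phosphorylated 100 uM RS repeat peptide with 1 uM ATP in 25 mM Tris pH 7.5, 10 mM MgCl2, 0.5 mM EGTA, 2.5 mM DTT, 0.01% Triton X-100 for 1 h. ADP was detected by Transcreener ADP2 competitive fluorescence polarization after 30 min at room temperature.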
# [18] = molecular target: Cytochrome P450 2C19 (Homo sapiens) (UniProt P33261); experiment: qHTS Assay for Inhibitors and Substrates of Cytochrome P450 2C19 (AID 899); details: recombinant CYP2C19, luciferin-H EGE luminescence; series mostly up to 57.1 µM; further: potency means the concentration at half of the fitted maximal effect; nearly all actives have a fitted effect of over 60% in size
# Chain of Cytochrome P450 2C19 (Homo sapiens) (P33261 whole entry, looked up): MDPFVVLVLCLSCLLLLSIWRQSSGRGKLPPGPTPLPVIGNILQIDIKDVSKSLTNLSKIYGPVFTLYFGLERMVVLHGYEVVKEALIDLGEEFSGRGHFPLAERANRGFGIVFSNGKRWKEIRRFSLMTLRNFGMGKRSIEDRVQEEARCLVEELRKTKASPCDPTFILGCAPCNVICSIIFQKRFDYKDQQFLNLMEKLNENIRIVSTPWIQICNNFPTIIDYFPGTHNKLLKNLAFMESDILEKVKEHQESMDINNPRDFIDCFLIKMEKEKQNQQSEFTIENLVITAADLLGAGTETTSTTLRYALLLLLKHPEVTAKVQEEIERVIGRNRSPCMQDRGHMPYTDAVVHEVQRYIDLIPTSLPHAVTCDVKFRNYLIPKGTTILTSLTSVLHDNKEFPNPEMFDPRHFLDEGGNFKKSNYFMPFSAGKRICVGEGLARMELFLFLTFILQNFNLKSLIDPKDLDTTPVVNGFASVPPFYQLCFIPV
# How it was run: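 Luminescent read-out of luciferin formed from Luciferin-H EGE (10uM, equal to KM). Enzyme 5nM in 50mM KPO4; compound added, 10 min at 37C, then NADPH regenerating system for 60 min at 37C. Full inhibition defined by 57uM ketoconazole.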
SMILES,Potency [1],"activity change, negative = inhibition [2]",Potency [3],"activity change, negative = inhibition [4]","activity, negative = inhibition [5]",Potency [6],Potency [7],Potency [8],Potency [9],Potency [10],Potency [11],Potency [12],outcome [13],Potency [14],Potency [15],activation [16],Potency [17],Potency [18]
Cc1noc(C)c1-c1ccc2ncnc(N3CCC(C(=O)O)CC3)c2c1,> 11.4 µM,8.06%,25.1 µM (active),-4.03%,10.8%,> 46 µM,> 46 µM,inactive,inactive,25.1 µM (active),25.1 µM (active),inactive,inactive,,,,,
Cc1cnc(CNc2ncncc2-c2ccc3c(c2)OCO3)cn1,> 11.4 µM,-10.4%,2 µM (active),-2.24%,4.5%,> 46 µM,> 46 µM,inactive,inactive,14.1 µM (active),15.8 µM (active),inactive,inactive,1.58 µM (active),inactive,,,
Cc1cnc(CNc2ncncc2-c2ccccc2Cl)cn1,> 11.4 µM,-2.38%,15.8 µM (active),13.7%,-0.675%,> 46 µM,> 46 µM,inactive,inactive,inactive,inactive,inactive,inactive,,,,,
O=c1c(-c2cccs2)nc2cnc(Oc3ccccc3)nc2n1Cc1cccs1,,-14%,,1.21%,1.3%,> 9.22 µM,,inactive,inactive,inactive,inactive,,inactive,,inactive,9.14%,inactive,
COc1ccc2[nH]cc(CCNc3cc(-c4ccc5c(c4)OCO5)ncn3)c2c1,,,,19.3%,,> 46 µM,> 46 µM,,,3.98 µM (active),3.16 µM (active),inactive,inactive,,,,2.51 µM (active),
c1csc(CNc2ncncc2-c2ccoc2)c1,> 11.4 µM,-12.1%,2 µM (active),3.52%,-10.5%,> 46 µM,> 46 µM,inactive,inactive,inactive,inactive,inactive,inactive,2 µM (active),inactive,2.26%,,
COc1cccc(-c2nc(NCc3ccccc3OC)c3ccccc3n2)c1,,9.52%,0.631 µM (active),,-9.86%,> 46 µM,> 46 µM,inactive,,inactive,inactive,inactive,inactive,3.98 µM (active),inactive,,inactive,7.94 µM (active)
Cc1cnc(CNc2cc(-c3ccc(N(C)C)cc3)ncn2)cn1,> 11.4 µM,-9.61%,,11.3%,-5.54%,> 46 µM,> 46 µM,inactive,inactive,5.01 µM (active),5.01 µM (active),inactive,inactive,,,,,
COc1ccccc1-c1cc(N(C)Cc2ccco2)ncn1,> 11.4 µM,28.4%,,-15.8%,5.75%,> 46 µM,> 46 µM,inactive,inactive,28.2 µM (active),35.5 µM (active),inactive,inactive,,,,,3.98 µM (active)
COc1cccc(-c2cncnc2Nc2ccccc2)c1,> 11.4 µM,-6.33%,,0.84%,-2.57%,> 46 µM,> 46 µM,inactive,,inactive,inactive,inactive,inactive,,,,,
COc1cccc(-c2nc(NCc3cccs3)c3ccccc3n2)c1,> 11.4 µM,9.31%,0.316 µM (active),-22.6%,-12.6%,> 46 µM,> 46 µM,inactive,,17.8 µM (active),15.8 µM (active),20 µM (active),inactive,,inactive,,,3.16 µM (active)
CS(=O)(=O)Nc1cccc(-c2nc(-n3ccnc3)c3ccccc3n2)c1,> 11.4 µM,-3.92%,,4.67%,-7.2%,> 46 µM,> 46 µM,inactive,,15.8 µM (active),20 µM (active),inactive,inactive,,,,,
Cc1noc(C)c1-c1ccc2ncnc(NCCN3CCOCC3)c2c1,> 11.4 µM,1.93%,15.8 µM (active),,-22.6%,> 46 µM,> 46 µM,inactive,inactive,8.91 µM (active),6.31 µM (active),inactive,inactive,,inactive,,,

# Reference: PubChem BioAssay (NCATS)
